NTMT1 inhibitor – NTMT1 methyltransferase inhibition. NTMT1 MTase-Glo SAH luminescence, purified enzyme. Q9BV86. actives 2.5% (n = 59,000). Potency, µM (highest dose often 114 µM), for inactives: top-dose activity change, negative = inhibition, usual class: inhibitors;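 note: potency is the fitted concentration of half-maximal effect; plate controls were DMSO vehicle for no effect and no enzyme for full effect; nearly all actives have a fitted effect of over 65% in size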
Target sequence (Q9BV86 whole entry, looked up): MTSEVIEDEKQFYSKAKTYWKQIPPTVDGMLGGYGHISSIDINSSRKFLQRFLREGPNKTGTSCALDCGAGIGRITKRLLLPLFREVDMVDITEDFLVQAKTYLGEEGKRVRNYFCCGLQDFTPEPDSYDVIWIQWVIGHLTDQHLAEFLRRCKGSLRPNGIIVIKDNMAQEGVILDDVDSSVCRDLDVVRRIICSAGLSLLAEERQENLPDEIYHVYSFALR
TSG101-PTAP inh – blocks PTAP binding to human TSG101, validation. Q99816. Fluorescence polarization, FITC-PTAP peptide/Tsg101, 20 min. Potency, µM (highest dose often 115 µM), hits mostly inhibitors. 44,000 tested, under 10 active; note: potency is the fitted concentration of half-maximal effect; 0% is about no effect
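Fluorescence polarization binding of Tsg101 binding domain (10 uM final) to FITC-labeled PTAP-motif peptide (50 nM final) in HEPES pH 7.5/NaCl/Tween 20/EDTA/TCEP buffer; 20 min at r.t. Actives by curve class, <25 µM, efficacy <60% inhibition.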
SKOV3 invasion – blocks SKOV3ip1 adhesion and invasion in omental model; SKOV3ip1-GFP adhesion/invasion on 3D omental model, fluorescence; actives 0.1% (n = 46,000); Potency, µM (series often up to 45.8 µM), for the others: at the highest dose activity change, negative = inhibition, usual class: inhibitors;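 note: potency is the fitted concentration of half-maximal effect; plate controls were DMSO wells for no effect and tomatine positive control wells for full effect; nearly all actives have a fitted effect of over 65% in size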
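qHTS, 4-pt dose (0.36-46 umol/L); SKOV3ip1-GFP, 1,200 cells/well, no FBS; primary omental fibroblast/mesothelial co-culture 48 h pre-grown; 2 h RT + 16 h 37 C; PBS wash, 4% PFA; GFP count 488/509 nm.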
B2AR arrestin ag – agonists recruiting beta-arrestin to human beta2-adrenergic receptor; AID 1347077; HTLA Tango cells, beta-arrestin recruitment, luciferase luminescence, 18 h; Potency, µM (doses to about 46.1 µM), actives largely listed as activators; P07550; 44,000 tested, under 10 active;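 note: potency is the fitted concentration of half-maximal effect; 0% = DMSO and full agonism = EC100 isoproterenol or metaproterenol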
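Tango cell line, 1% FBS DMEM; cpd titration up to 46 microM; 18 hr, 37 degrees C, 5% CO2. Luciferin/ATP substrate mix added, 15 min RT, luminescence. %Activity, CRC fitting, curve-class categorization.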
GALK inh – inhibits human galactokinase. 44,000 tested, under 10 active. recombinant GALK, Kinase-Glo ATP luminescence, 1 h. P51570. Potency, µM (series often up to 57.5 µM), for inactives: at the highest dose activity, negative = inhibition, usual class: inhibitors;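 note: plate controls were full GALK reaction for no effect and reaction lacking GALK for full effect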
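Compounds were pinned into ATP buffer, then GALK-galactose mix was added (final 5 nM enzyme, 35 uM ATP, 100 uM galactose, pH 8.0). After 1 h at room temperature, Kinase-Glo Plus was added and luminescence read.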
GPR32 ag – agonists of human resolvin D1 receptor DRV1 (GPR32). O75388. CHO-K1 GPR32 beta-arrestin PathHunter luminescence, 90 min; zero percent set by DMSO-only wells. actives 2.5% (n = 48,000). activation, % at 76.9 µM;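 active = activation of at least 60% and not above a set upper limit, about 1 call in 100 departs from these limits; inconclusive = activation of 40% to 60%, or above that upper limit; inactive = activation under 40%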; note: 0% is about no effect
Target sequence (O75388 whole entry, looked up): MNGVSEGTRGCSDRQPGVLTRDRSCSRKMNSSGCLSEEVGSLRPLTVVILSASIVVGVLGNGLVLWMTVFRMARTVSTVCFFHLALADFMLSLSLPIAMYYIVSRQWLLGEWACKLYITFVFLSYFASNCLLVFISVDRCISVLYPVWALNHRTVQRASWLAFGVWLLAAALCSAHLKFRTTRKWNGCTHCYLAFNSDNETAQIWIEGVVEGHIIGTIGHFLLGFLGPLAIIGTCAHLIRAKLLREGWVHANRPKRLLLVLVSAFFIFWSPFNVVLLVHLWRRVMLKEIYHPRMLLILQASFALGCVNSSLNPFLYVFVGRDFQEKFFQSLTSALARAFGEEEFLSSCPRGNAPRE
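Readings come from a cell-based beta-arrestin complementation format: CHO-K1 GPR32 stable cells (2,500/well) treated 90 min with compounds, then beta-Gal substrate added for 1 h before chemiluminescence imaging.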
Numbers without * were called inactive; i = inactive; ? = inconclusive; . = no result given; ! = not confirmed by another sample; [ ] = another dose, or the depositor's remark. The list is not random: actives were taken first. Their share in the collection is about 3.8%. Unless noted, calls come from the whole dose curve; as a rule, active = well fitted curve in the direction sought with a large enough effect; inconclusive = small, poorly fitted or top-dose-only effect, or another doubt; inactive = no such curve, though single readings can be large; an effect the other way counts as inactive or inconclusive.

SMILES	NTMT1 inhibitor	TSG101-PTAP inh	SKOV3 invasion	B2AR arrestin ag	GALK inh	GPR32 ag
Cc1ccccc1-c1noc(-c2ccc(NCc3cccnc3)c([N+](=O)[O-])c2)n1	1%	i	?	i	-1%	15
Cc1cccc(NC(=O)C2(C)Cc3ccccc3C(=O)O2)c1 (stereo unspecified)	19%	i	-5%	i	-10%	-5
Cc1cc(Nc2cccc(Cl)c2)nc2ccc(NC(=O)c3cccc(N(C)C)c3)cc12	?	i	-4%	i	-3%	6
COC(=O)CSc1nnc2n(-c3ccccc3)c(=O)c3c4c(sc3n12)COC(C(C)C)C4 (stereo unspecified)	0%	i	i	i	0%	65*
CC(=O)c1cccc(Nc2cc(C)nc3nc(Cc4ccccc4)nn23)c1	1%	i	i	i	8%	8
Cc1cc(N2CCN(c3cccc(C)c3C)CC2)n2cnnc2n1	89µM*	i	i	i	0%	6
O=C(NCCN1CCN(c2cccc(Cl)c2)CC1)Nc1ccccc1C(F)(F)F	-6%	i	-3%	i	0%	-19
C=CC(=O)Nc1cc(Nc2nccc(-c3cn(C)c4ccccc34)n2)c(OC)cc1N(C)CCN(C)C	25µM*	.	.	.	.	.
COc1cc(/C=C2\C(=O)Nc3ccccc32)ccc1O	79µM*	.	.	.	.	.
COc1ccc(N2CCN(CC(O)COc3ccc(C)cc3C)CC2)cc1 (stereo unspecified)	-13%	i	11%	i	4%	67*
CSc1ccc(CCNC(=O)Cn2ncc3c(=O)oc4ccccc4c32)cc1	?	i	i	i	2%	67*
Cc1nc(NC(=O)N2CCC[C@@H]2C(N)=O)sc1-c1ccnc(C(C)(C)C(F)(F)F)c1	30µM*	.	-11%	.	.	.
COC(=O)c1c(NC(=O)CCCOc2cccc(C)c2)sc2c1C(C(=O)OC)CC2 (stereo unspecified)	14µM*	i	i	i	-4%	-23
CCc1ccc(S(=O)(=O)Nc2ccc3c(c2)sc(=O)n3C)cc1	-2%	i	15%	i	-2%	0
CCc1c(C)sc2c1CCN(C(=O)Nc1ccccc1C(=O)OC)C2c1ccc(OC)cc1 (stereo unspecified)	15%	i	6%	i	-3%	-8
CCn1c(=O)cc(OCC(=O)N2CCN(c3ccc(OC)cc3)CC2)c2ccccc21	-6%	i	-8%	i	2%	81*
COc1ccc(CNC(=O)c2nc(S(=O)(=O)Cc3ccccc3)ncc2Cl)cc1	14%	i	3.5µM*	i	0%	-23
Cc1ccc(CN2CCc3nc(N4CCN(c5ccccc5F)CC4)ncc3C2)cc1C	?	i	6%	i	-2%	-10
CCOc1ccccc1CNC(=O)C1CCN(c2nnc(C)c3c(C)n(-c4ccc(C)cc4)nc23)CC1	?	i	7.9µM*	i	0%	-8
O=C(O)c1ccccc1C(=O)Nc1ccc(-c2ccccc2)cc1	8.6µM*!	.	10%	.	.	.
COc1cc(OC)cc(C(=O)Nc2nc(-c3nnn(-c4ccc(C)cc4)c3C)ns2)c1	-2%	i	i	i	-1%	38
O=C(C1CCN(S(=O)(=O)c2cccs2)CC1)N1CCN(c2cccc(Cl)c2)CC1	-1%	i	-14%	i	2%	15
CCOCCn1ccc2c(OCC(=O)Nc3cccc([N+](=O)[O-])c3)cccc2c1=O	1%	i	-9%	i	-2%	3
Cc1ccc(CNC(=O)Cc2csc3ccccc23)cc1	-1%	i	1%	i	4%	85*
O=C(Nc1ccc2oc(-c3cccnc3)nc2c1)c1cccc(Br)c1	-4%	i	0%	i	0%	-2
SMILES	NTMT1 inhibitor	TSG101-PTAP inh	SKOV3 invasion	B2AR arrestin ag	GALK inh	GPR32 ag
Cc1ccc(NC(=O)C2CCN(S(=O)(=O)c3cccc4nonc34)CC2)cc1C	15%	i	i	i	1%	101*
CN(C)CCCOc1ccc(-c2ccc3ncc4c(c3c2)n(C2CCOCC2)c(=O)n4C)cn1	0%[57.5 µM]	.	.	.	.	.
COc1cc2ccccc2cc1C(=O)Nc1ccc2oc(-c3cccc(Cl)c3Cl)nc2c1	79µM*	i	-2%	i	0%	0
CC(C)(C)c1ccc(OCCSc2nc(-c3cccs3)nc3cc(=O)[nH]n23)cc1	.	i	-6%	i	-1%	68*
COc1ccc(NC(=O)c2nc(S(=O)(=O)Cc3ccc(C)cc3)ncc2Cl)cc1	3%	i	?	i	-3%	-27
O=C(Cc1ccc(F)cc1)NCCc1csc2nc(-c3ccccc3F)nn12	9%	i	-4%	i	-4%	62*
Oc1ccc(C=Cc2cc(O)cc(O)c2)cc1	?	.	2%	.	.	.
Cc1ccc(C)c(Nc2nn3c(=O)c4ccc(C(=O)NCc5ccccc5)cc4nc3s2)c1	-23%	i	i	i	4%	63*
C/C(=N\O)[C@@H](C)NCC(C)(C)CN[C@H](C)/C(C)=N/O	9%[57.5 µM]	.	.	.	.	118*
COc1ccc(N2CCN(C(=O)Cc3coc4ccc(C)cc34)CC2)cc1	15%	i	-9%	i	0%	-22
C[n+]1cc(NC(=O)c2cccc(C(=O)Nc3cc4ccccc4[n+](C)c3)n2)cc2ccccc21	50µM*	.	.	.	.	.
CCNCCc1ccc(CN(CC)c2cc(OC)ccc2[C@@H]2CCc3cc(O)ccc3C2)cc1	45µM*	.	.	.	.	.
CCCSc1nnc2n(-c3ccc(OC)cc3)c(=O)c3c4c(sc3n12)COC(C(C)C)C4 (stereo unspecified)	3%	i	i	i	-12%	21
COc1ccc2c(Oc3ccc(NC(=O)c4c(C)n(CC(C)(C)O)n(-c5ccccc5)c4=O)nc3)ccnc2c1	?	.	-11%	.	.	.
O=c1cc2nc(-c3cccs3)nc(SCCOc3ccc(Cl)cc3)n2[nH]1	?	i	8%	i	0%	-1
Cc1nc(Nc2ncc(C(=O)Nc3c(C)cccc3Cl)s2)cc(N2CCN(CCO)CC2)n1	22µM*!	.	?	.	.	28
C[N+]1(CC2COC(c3ccccc3)(C3CCCCC3)O2)CCCCC1 (stereo unspecified)	16µM*	.	.	.	.	-9
Cc1cccc(NC(=O)COC(=O)CCCC2=NS(=O)(=O)c3ccccc3N2)c1	?	i	i	i	-9%	13
O=C(Nc1ccc(N2CCOCC2)c(C(=O)O)c1)c1ccc(Br)cc1	89µM*	i	-14%	i	-2%	-8
